# According to PubChem BioAssay (EPA / NIEHS):
# Results filed as inconclusive are left out. The source made the active and inactive calls. How the source made its calls, unless noted: active means hit-call score of the fitted dose curve at least 0.9, where 1 is the maximum; inactive means score below 0.9.
# Assays:
# [1] = CCTE_Shafer_MEA_acute_AB: CCTE's Alamar Blue Assay for Cytotoxicity in the Neural Acute Assay, Shafer Lab (AID 2284069; active means hit-call score of the fitted dose curve at least 0.9, where 1 is the maximum;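 further: active compounds lower the viability signal compared with DMSO wells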)
# How it was run: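 Read-out: resazurin fluorescence (ex 544, em 590 nm) after CTB reagent at 1:6 dilution in fresh media. Cells: primary rat cortical neuron networks, DIV 13 or 15, chemically exposed on MEA plates; DMSO as negative control/baseline.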
# [2] = CCTE_Shafer_MEA_acute_LDH: CCTE's Lactate Dehydrogenase Assay for Cytotoxicity in the Neural Acute Assay, Shafer Lab (AID 2284086; active means hit-call score of the fitted dose curve at least 0.9, where 1 is the maximum;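 further: active means LDH release rises above DMSO vehicle level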)
# How it was run: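 Released lactate dehydrogenase, read at 490 nm, indicated cytotoxicity after acute 40-min compound treatment of rat cortical neuron networks grown on 48-well MEA plates.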
# [3] = CCTE_Shafer_MEA_dev_inter_network_spike_interval_mean: CCTE's Neural Network Formation Assay for Mean Inter-network Spike Interval, Shafer Lab (AID 2284047)
# How it was run: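 Primary rat cortical neurons on PEI-coated 48-well MEAs (16 electrodes/well) were exposed from plating day 0 to DIV 12, with dosing renewed at DIV 5 and 9. Recordings at DIV 5, 7, 9, 12 were collapsed by trapezoidal AUC, loss-of-signal fit vs DMSO.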
# [4] = CCTE_Shafer_MEA_dev_network_spike_number: CCTE's Neural Network Formation Assay for Number of Network Spikes, Shafer Lab (AID 2284048);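 further: synchronized bursts across electrodes counted on days 5 7 9 12 and integrated as AUC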
# How it was run: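 Primary rat cortical neurons on PEI/laminin 48-well MEA plates, dosed from plating day 0 for 12 days, renewed at DIV 5 and 9. Network spike counts recorded DIV 5, 7, 9, 12, collapsed as trapezoidal AUC; DMSO baseline.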
# [5] = CCTE_Shafer_MEA_dev_network_spike_peak: CCTE's Neural Network Formation Assay for Mean Number of Electrodes in Network Spike, Shafer Lab (AID 2284049);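 on AC50: fitted for loss of signal meaning fewer electrodes in network spikes than DMSO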
# How it was run: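 Network-spike peak electrode count from recordings on days 5, 7, 9 and 12 was combined as trapezoidal area under the curve. Rat cortical cultures were treated continuously from plating, with compound renewed at each feed (DIV 5, 9); fits versus DMSO.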
# [6] = CCTE_Shafer_MEA_dev_spike_duration_mean: CCTE's Neural Network Formation Assay for Mean Spike Duration, Shafer Lab (AID 2284051);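 further: mean network spike duration pooled as area under curve over DIV 5 to 12 recordings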
# How it was run: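 Rat cortical primary cultures, 48-well MEA (16 electrodes/well); compound from plating, renewed DIV 5, 9. Network spike duration (AxIS adaptive detector) recorded DIV 5/7/9/12, combined as trapezoidal AUC; loss direction vs DMSO.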
# [7] = CCTE_Shafer_MEA_dev_network_spike_duration_std: CCTE's Neural Network Formation Assay for Standard Deviation of Network Spike Duration, Shafer Lab (AID 2284052);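 further: area under curve of spike duration SD across recording days 5 to 12; hits are decreases in network spike duration SD versus DMSO vehicle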
# How it was run: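 Rat cortical cultures, 1.5 x 10^5 cells/well, exposed continuously from plating to DIV 12 with media/compound renewal at DIV 5, 9. Spontaneous activity recorded DIV 5/7/9/12, AxIS adaptive spike detector; AUC across days; negative direction vs DMSO.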
# [8] = CCTE_Shafer_MEA_dev_per_network_spike_spike_number_mean: CCTE's Neural Network Formation Assay for Mean Number of Spikes in a Network Spike, Shafer Lab (AID 2284053)
# How it was run: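 Rat cortical primary cultures on 48-well MEA; compound from day 0, re-dosed with full media change DIV 5, 9. Recorded DIV 5, 7, 9, 12; spikes in 0.05 s window at network-spike peak ÷ total network spikes; AUC; loss vs DMSO.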
# [9] = CCTE_Shafer_MEA_dev_per_network_spike_spike_percent: CCTE's Neural Network Formation Assay for Percent of Spikes in a Network Spike, Shafer Lab (AID 2284054)
# How it was run: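 Rat primary cortical neurons were grown on 48-well MEA plates (16 electrodes/well), exposed from plating day 0 through day 12, with treatment renewed on DIV 5 and 9. Percent of spikes within 0.05 s network-spike peaks was measured, summarised as AUC across days 5, 7, 9, 12.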
# [10] = CCTE_Shafer_MEA_dev_LDH: CCTE's Lactate Dehydrogenase Assay for Cytotoxicity in the Neural Network Formation Assay, Shafer Lab (AID 2284068; active means hit-call score of the fitted dose curve at least 0.9, where 1 is the maximum;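 further: exposure for twelve days from plating with re-dosing on DIV 5 and 9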)
# How it was run: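 Rat cortical primary neurons, MEA culture; dosing day 0–12, full medium plus compound exchange DIV 5, 9. Read-out: LDH enzyme activity, spectrophotometric. DMSO = negative control/baseline; signal loss → cytotoxicity.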
# [11] = CCTE_Shafer_MEA_dev_AB: CCTE's Alamar Blue Assay for Cytotoxicity in the Neural Network Formation Assay, Shafer Lab (AID 2284083; active means hit-call score of the fitted dose curve at least 0.9, where 1 is the maximum;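 further: resazurin reduction fluorescence as viability of cultured neurons; twelve days of exposure from plating with re-dosing on DIV 5 and 9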)
# How it was run: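 Rat cortical primary cultures, 1.5 x 10^5 cells/well on MEA; continuous compound exposure over 12 days of network development, re-dosed with full medium change DIV 5 and 9. Alamar Blue fluorescence; loss of signal = cytotoxicity vs DMSO baseline.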
# [12] = CCTE_Shafer_MEA_dev_mutual_information_norm: CCTE's Neural Network Formation Assay for Mutual Information Normalization, Shafer Lab (AID 2284091)
# How it was run: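 Primary rat cortical neurons on PEI-coated 48-well MEA plates, 1.5 x 10^5 cells/well, exposed from day 0 through day 12 with re-dosing at DIV 5 and 9. Mutual information between electrodes recorded days 5, 7, 9, 12; trapezoidal AUC, loss-of-signal fit versus DMSO.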
# [13] = CCTE_Shafer_MEA_dev_correlation_coefficient_mean: CCTE's Neural Network Formation Assay for Mean Correlation Coefficient, Shafer Lab (AID 2284093)
# How it was run: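 Rat cortical cultures, 1.5 x 10^5 cells/well, dosed from day 0 for 12 days. Spontaneous spikes recorded DIV 5/7/9/12; electrode-pair correlation coefficients averaged, AUC taken. Fit in loss direction vs DMSO.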
# [14] = IUF_NPC1b_proliferation_BrdU_72hr: Leibniz Research Institute for Environmental Medicine (IUF) 72-hour Neural Progenitor Cell Bromodeoxyuridine (BrdU) Proliferation Assay (NPC1b) (AID 2284207)
# How it was run: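 BrdU luminescence ELISA quantified DNA synthesis over the last 16 h of a 72 h exposure, fitted against DMSO. Primary hNPC spheres from gestational week 16-19 cortex grown with EGF/FGF at 37C, pH 7.2-7.6.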
# [15] = IUF_NPC1a_proliferation_area_72hr: Leibniz Research Institute for Environmental Medicine (IUF) 72-hour Neural Progenitor Cell Proliferation Area Assay (NPC1a) (AID 2284208)
# How it was run: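 hNPC spheres (human fetal cortex, GW 16-19), one per poly-Hema U-bottom well; EGF+FGF medium; dosed day 0, no re-dosing; 72 h, 37C, 5% CO2; phase-contrast sphere area; DMSO = baseline; minus-GF = positive ctrl.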
# [16] = IUF_NPC1_viability_72hr: Viability Assessment at 72 hours in the Leibniz Research Institute for Environmental Medicine (IUF) Neural Progenitor Cell Proliferation Assay (NPC1) (AID 2284209)
# How it was run: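 Each well receives one 0.3 mm progenitor sphere from fetal brain cortex; test chemical is added at plating and left three days. Viability comes from alamar blue fluorescence, multiplexed with LDH and BrdU readouts in the same well.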
# [17] = CCTE_Mundy_HCI_Cortical_Synap_Neur_Matur_NeuriteSpotCountPerNeuriteLength: CCTE's Synaptogenesis and Neurite Maturation Assay in rat cortical cells for Neurite Spot Count per Neurite Length, Mundy Lab (AID 2284210)
# How it was run: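 Rat primary cortical cultures, AraC added at DIV 5 to suppress glia; chemical exposure from DIV 7 to DIV 12. Fixed cells stained for MAP2 and synaptophysin plus Hoechst; synaptophysin puncta per neurite length quantified by high-content imaging, relative to DMSO.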
# [18] = CCTE_Mundy_HCI_Cortical_Synap_Neur_Matur_BPCount: CCTE's Synaptogenesis and Neurite Maturation Assay in rat cortical cells for Branch Point Count, Mundy Lab (AID 2284211)
# How it was run: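 Branch point number is quantified by automated imaging of fluorescently labelled neurites and synapses in rat primary cortical neurons exposed from DIV 7 to DIV 12. Activity is analysed relative to DMSO negative control.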
compound,measurement,setting,value
CCCCCCCCCCCCc1ccccc1,outcome,[1],inactive
same,outcome,[2],inactive
O=C(O)c1cc(N=Nc2ccc(S(=O)(=O)Nc3ccccn3)cc2)ccc1O,outcome,[1],inactive
same,outcome,[2],inactive
COc1ccc2sc(C(=O)Nc3nnn[nH]3)c(OC(C)C)c2c1,outcome,[1],inactive
same,outcome,[2],inactive
O=P(OC(CCl)CCl)(OC(CCl)CCl)OC(CCl)CCl,outcome,[3],inactive
same,outcome,[4],inactive
same,AC50,[5],2.98 µM (active)
same,outcome,[6],inactive
same,outcome,[7],inactive
same,outcome,[8],inactive
same,outcome,[9],inactive
same,outcome,[10],inactive
same,outcome,[1],inactive
same,outcome,[11],inactive
same,outcome,[2],inactive
same,outcome,[12],inactive
same,outcome,[13],inactive
same,outcome,[14],inactive
same,outcome,[15],inactive
same,outcome,[16],inactive
same,outcome,[17],inactive
same,AC50,[18],6.93 µM (active)
Nc1nc2ncc(CNc3ccc(C(=O)N[C@@H](CCC(=O)O)C(=O)O)cc3)nc2c(=O)[nH]1,outcome,[3],inactive
same,outcome,[4],inactive
same,outcome,[5],inactive
same,outcome,[6],inactive
same,outcome,[7],inactive
same,outcome,[8],inactive
same,outcome,[9],inactive
same,outcome,[10],inactive
same,outcome,[12],inactive
same,outcome,[13],inactive
CC[C@H]1CC[C@H](NCc2cc3c(cc2OC)[C@H]2C[C@H]2C(=O)N3C)[C@H](c2ccccc2)N1,outcome,[1],inactive
same,outcome,[2],inactive
CC[C@H]1OC(=O)[C@H](C)[C@@H](O[C@H]2C[C@@](C)(OC)[C@@H](O)[C@H](C)O2)[C@H](C)[C@@H](O[C@@H]2O[C@H](C)C[C@H](N(C)C)[C@H]2O)[C@](C)(O)C[C@@H](C)C(=O)[C@H](C)[C@@H](O)[C@]1(C)O,outcome,[3],inactive
same,outcome,[4],inactive
same,outcome,[5],inactive
same,outcome,[6],inactive
same,outcome,[7],inactive
same,outcome,[8],inactive
same,outcome,[9],inactive
same,outcome,[1],inactive
same,outcome,[11],inactive
same,outcome,[2],inactive
same,outcome,[12],inactive
same,outcome,[13],inactive
same,outcome,[17],inactive
same,outcome,[18],inactive
NC(=O)NO,outcome,[3],inactive
same,outcome,[4],inactive
same,outcome,[5],inactive
same,outcome,[6],inactive
same,outcome,[7],inactive
same,outcome,[8],inactive
same,outcome,[9],inactive
same,outcome,[12],inactive
same,outcome,[13],inactive
same,outcome,[17],inactive
same,outcome,[18],inactive
CCCCC(CC)COC(=O)CCCCCCCCC(=O)OCC(CC)CCCC (centres undefined),outcome,[1],inactive
same,outcome,[2],inactive
O=C(O)CCN(C1(C(=O)NO)CCCC1)S(=O)(=O)c1ccc(Oc2ccc(F)cc2)cc1,outcome,[1],inactive
same,outcome,[2],inactive
CCCN(C1CCN(C(=O)C2CCNCC2)CC1)[C@@H]1CCc2ccc(OC)cc2C1,outcome,[1],inactive
same,outcome,[2],inactive
O=C1CCC(N2C(=O)c3ccccc3C2=O)C(=O)N1 (centres undefined),outcome,[3],inactive
same,outcome,[4],inactive
same,outcome,[5],inactive
same,outcome,[6],inactive
same,outcome,[7],inactive
same,outcome,[8],inactive
same,outcome,[9],inactive
same,outcome,[10],inactive
same,outcome,[12],inactive
same,outcome,[13],inactive
same,outcome,[17],inactive
same,outcome,[18],inactive
